Assay [1] is described as follows: BET inhibitor-based combinations targeting novel dependencies in MECOM-rearranged (r) AML: MV-4-11 cell line (AID 2202233). Also: nearly all actives have a fitted effect of over 45% in size. The procedure, abridged: (§1)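 Activity is given as area under the curve and as Z-AUC, mean-centred within each cell line. It comes from 11-point dose curves normalized to DMSO and empty wells. CellTiter-Glo luminescence was read after 48 hr drug exposure of 500 cells/well.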

Assay [2] can be described thus: BET inhibitor-based combinations targeting novel dependencies in MECOM-rearranged (r) AML: HNT-34 cell line (AID 2202234). Also: nearly all actives have a fitted effect of over 35% in size. The procedure, abridged: as §1
Assay [3] is described as follows: BET inhibitor-based combinations targeting novel dependencies in MECOM-rearranged (r) AML: UCSD-AML1 cell line (AID 2202235). Also: nearly all actives have a fitted effect of over 40% in size. An outline of the steps: as §1
Assay [4] in a line: BET inhibitor-based combinations targeting novel dependencies in MECOM-rearranged (r) AML: AML-191 cell line (AID 2202236; also: nearly all actives have a fitted effect of over 35% in size). An outline of the steps:
(§2)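 Cells were plated at 500 per well and exposed to an 11-point dose series of each drug for 48 hr. Viability was measured by CellTiter-Glo luminescence, normalized to DMSO and empty-well controls, and summarized as AUC and per-cell-line Z-AUC.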

A short description of assay [5]: BET inhibitor-based combinations targeting novel dependencies in MECOM-rearranged (r) AML: AML-194 cell line (AID 2202237; also: nearly all actives have a fitted effect of over 40% in size). The procedure, abridged:
as §2

Assay [6] in a line: BET inhibitor-based combinations targeting novel dependencies in MECOM-rearranged (r) AML: OCI-AML3 cell line (AID 2202232). Also: nearly all actives have a fitted effect of over 35% in size. To be noted: Potency: OCI-AML3 viability. An outline of the steps:
as §2

Assay [7] can be described thus: BET inhibitor-based combinations targeting novel dependencies in MECOM-rearranged (r) AML: SET-2 cell line (AID 2202231). Also: nearly all actives have a fitted effect of over 35% in size.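 As to viability: plate controls were DMSO treated cells for no effect and wells without cells for full effect.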 The note with it: SET-2 AML cells viability, CellTiter-Glo luminescence, 48 h; viability: active compounds read low, concentration not given here. An outline of the steps:
as §2

Results filed as inconclusive are left out. Values without a mark were called inactive. Active and inactive are the calls of the source. Calls follow the shape of the dose curve; as a rule, active = well fitted curve in the direction sought with a large enough effect; inconclusive = small, poorly fitted or top-dose-only effect, or another doubt; inactive = no such curve, though single readings can be large; an effect the other way counts as inactive or inconclusive.
Potency is read from the fitted curve at half-maximal effect.

For the compound `COC12C(COC(N)=O)C3=C(C(=O)C(C)=C(N)C3=O)N1CC1C2N1C` (stereo not drawn), the Potency result in assay [1], in assay [2], in assay [3], in assay [4] and in assay [5] was “inactive” each time.

With `Cn1c(CCCCCCC(=O)NO)nc2cc(N(CCCl)CCCl)ccc21`, the Potency in assay [6] is 2350 nM (active); in assay [1], 1480 nM (active); in assay [2], 2950 nM (active); in assay [5], 2950 nM (active).

As to `CC(C)[C@]12O[C@H]1[C@@H]1O[C@@]13[C@@]1(C)CCC4=C(COC4=O)[C@@H]1C[C@@H]1O[C@@]13C2=O`, the Potency is 59 nM (active) in assay [6], 74.2 nM (active) in assay [3] and 332 nM (active) in assay [5].

For the compound `Cn1c(COP(=O)(NCCBr)NCCBr)cnc1[N+](=O)[O-]`, the viability (usually a read-out of living cells in per cent, often relative to untreated cells) in assay [7] is 123%. Moreover, the Potency result in assay [3], in assay [4] and in assay [5] was “inactive” throughout.

For the compound `CC(C)CC(N(C)C)C1(c2ccc(Cl)cc2)CCC1` (stereo not drawn), the viability in assay [7] is 99.9%. Moreover, the Potency entry in assay [1], in assay [2] and in assay [3] was “inactive” in each case.

`C[C@]12COC(=O)C[C@@H]1CC[C@@H]1[C@@H]2CC[C@@]2(C)[C@H]1CC[C@]2(C)O`: the Potency entry in assay [6], in assay [3], in assay [4] and in assay [5] was “inactive” each time.

For `CCCCCCC(C)(C)c1cc(O)c2c(c1)OC(C)(C)C1CC=C(CO)C[C@H]21` (stereo partly drawn), the Potency in assay [6] was 26300 nM (active); in assay [1] it was 29500 nM (active); in assay [2] it was 14800 nM (active); in assay [4], 18600 nM (active).

Take `C/C1=C/C[C@@H](/C(C)=C/c2csc(C)n2)OC(=O)C[C@H](O)C(C)(C)C(=O)[C@H](C)[C@@H](O)[C@@H](C)CCC1`: the Potency in assay [1] is 148 nM (active); in assay [3] it was 118 nM (active); in assay [5], 93.4 nM (active).

On to `CSCC[C@@H](NC(=O)[C@@H](Cc1ccccc1)NC(=O)CNC(=O)CNC(=O)[C@@H](N)Cc1ccc(O)cc1)C(=O)O`, for which the Potency result in assay [6], in assay [1], in assay [2], in assay [4] and in assay [5] was “inactive” in each case.

Take `N[C@@H]1C[C@H]1c1ccccc1`: in assay [7], the viability is 95.9%. Further, the Potency result in assay [6] and in assay [5] was “inactive” in each case.

Regarding `C/C=C(\C)C(=O)N[C@@H](c1ccccc1)[C@@H](O)C(=O)O[C@H]1C[C@@]2(O)[C@@H](OC(=O)c3ccccc3)[C@@H]3[C@]4(OC(C)=O)CO[C@@H]4C[C@H](O)[C@@]3(C)C(=O)[C@H](OC(C)=O)C(=C1C)C2(C)C`, the Potency in assay [6] is 13.2 nM (active); in assay [1], 26.3 nM (active); in assay [3], 16.6 nM (active); in assay [4], 46.8 nM (active).

Take `C[C@]12CC[C@H]3[C@@H](CC[C@@]45O[C@@H]4C(O)=C(C#N)C[C@]35C)[C@@H]1CC[C@@H]2O`: the viability in assay [7] is 112%. Besides, the Potency entry in assay [2] and in assay [4] was “inactive” throughout.

As for `Cc1c(N)nc([C@H](CC(N)=O)NC[C@@H](N)C(N)=O)nc1C(=O)N[C@H](C(=O)N[C@@H](C)[C@H](O)[C@@H](C)C(=O)N[C@@H](C(=O)NCCc1nc(-c2nc(C(=O)NCCC[S+](C)C)cs2)cs1)[C@@H](C)O)C(O[C@H]1O[C@H](CO)[C@H](O)[C@@H](O)[C@H]1O[C@H]1O[C@H](CO)[C@@H](O)[C@H](OC(N)=O)[C@@H]1O)c1cnc[nH]1` (stereo partly drawn), in assay [2], the Potency is 8110 nM (active). Besides, the Potency result in assay [4] and in assay [5] was “inactive” in each case.

With `N[C@@H](Cc1ccc(N(CCCl)CCCl)cc1)C(=O)O`, the Potency in assay [2] was 3720 nM (active); in assay [3] it was 2950 nM (active); in assay [5] it was 2950 nM (active).

In the case of `O=C(O)CNC(=O)C1C(=O)N(C2CCCCC2)C(=O)N(C2CCCCC2)C1=O`, the viability in assay [7] is 114%. For the same compound, the Potency entry in assay [2], in assay [3] and in assay [5] was “inactive” in each case.

With `CO/C1=C/C(C)=C\[C@@H](C)[C@@H](O)[C@@H](C)C/C(C)=C\C=C/[C@H](OC)[C@@H]([C@@H](C)[C@@H](O)[C@H](C)[C@@]2(O)C[C@@H](O)[C@H](C)[C@@H](C(C)C)O2)OC1=O`, the Potency is 98.6 nM (active) in assay [1] and 87.9 nM (active) in assay [2]. The Potency result in assay [3] was “inactive”.

As for `CN1C(=O)COc2c(C(=O)NC3CN4CCC3CC4)cc(Cl)cc21` (stereo not drawn), the viability in assay [7] is 95.7%. The Potency entry in assay [1] and in assay [2] was “inactive” in each case.

For the compound `C/C(=C\c1csc(C)n1)[C@@H]1C[C@@H]2O[C@]2(C)CCC[C@H](C)[C@H](O)[C@@H](C)C(=O)C(C)(C)[C@@H](O)CC(=O)O1`, the Potency is 8.3 nM (active) in assay [2], 5.9 nM (active) in assay [3] and 10.5 nM (active) in assay [4].

In the case of `Cc1[nH]ncc1-c1cc2nc([C@@H]3CC4CCN3CC4)[nH]c(=O)c2s1`, the Potency in assay [6] is 9340 nM (active); in assay [1] it was 3320 nM (active); in assay [2], 9340 nM (active); in assay [3] it was 9340 nM (active); in assay [5] it was 9340 nM (active).

With `CC1(C)C(=O)N(c2ccc(C#N)c(C(F)(F)F)c2)C(=S)N1Cc1ccc(-c2cn[nH]n2)cc1`, the Potency is 11800 nM (active) in assay [6] and 20900 nM (active) in assay [5]. Moreover, the Potency result in assay [3] is “inactive”.

`O=C(NCCCNc1nc(Nc2ccc(N3CCOCC3)cc2)ncc1C1CC1)C1CCC1`: the values for the Potency in assay [1], in assay [2] and in assay [3] were 372 nM (active), 13200 nM (active) and 9340 nM (active), respectively.

With `COC(=O)[C@@]12OC[C@]34[C@H]([C@@H](O)[C@@H]1O)[C@@]1(C)CC(=O)C(O)=C(C)[C@@H]1C[C@H]3OC(=O)[C@H](OC(=O)/C=C(\C)C(C)C)[C@@H]24`, the Potency in assay [7] was 26.3 nM (active); in assay [1], 3 nM (active); in assay [2], 4.2 nM (active); in assay [4], 6.6 nM (active); in assay [5], 5.9 nM (active).

As to `Cn1c(/C=C/CO)c(CO)c2c1C(=O)C=C(N1CC1)C2=O`, the Potency entry in assay [2] and in assay [5] was “inactive” in each case.

Values taken from PubChem BioAssay (NCATS).
